# Screening data from PubChem.
# PGK inhibitor = qHTS Assay to Find Inhibitors of Phosphoglycerate Kinase; 380,000 compounds, 0.043% hits; Potency, µM (highest dose often 57.5 µM), inactives show at the highest dose activity change, negative = inhibition, hits mostly inhibitors; PGK/GAPDH coupled, Kinase-Glo luminescence, 60 min; Phosphoglycerate kinase, glycosomal (Trypanosoma brucei brucei), P07378; also: potency is read from the fitted curve at half-maximal effect; nearly all actives have a fitted effect of over 60% in size
#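 Recombinant glycosomal PGK reaction used 1,3-bisphosphoglycerate generated in-well by GAPDH (100nM final) in 100mM TEA pH 7.6, 5mM MgCl2, 0.01% Tween-20. After 60 minutes at room temperature, ATP was read by Kinase-Glo Plus luminescence end-point.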
# TDP1 block = qHTS Assay for Inhibitors of Tyrosyl-DNA Phosphodiesterase (TDP1); Tyrosyl-DNA phosphodiesterase 1 (Homo sapiens), Q9NUW8; 350,000 compounds, 0.28% hits; recombinant TDP1, AlphaScreen DNA substrate cleavage; Potency, µM (highest dose often 130 µM), for the others: at the highest dose activity change, negative = inhibition, most hits filed as inhibitors; also: potency is read from the fitted curve at half-maximal effect; nearly all actives have a fitted effect of over 40% in size
#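 Signal: AlphaScreen proximity between streptavidin donor and anti-FITC acceptor beads on intact substrate. Reaction: Tdp1 1 nM, substrate 15 nM final, 5 min RT after 15 min compound preincubation.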
# WRN inhibitor = qHTS for Inhibitors of WRN Helicase. Bifunctional 3'-5' exonuclease/ATP-dependent helicase WRN (Homo sapiens), Q14191. WRN helicase unwinding, fluorescent forked duplex, kinetic. Potency, µM (highest dose often 114 µM), without a hit: at the top dose activity change, negative = inhibition, hits mostly inhibitors. 360,000 compounds, 0.46% hits. AID 651768, 2012; also: potency is read from the fitted curve at half-maximal effect; nearly all actives have a fitted effect of over 55% in size
#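 Fluorescence dequenching readout, ex 525 nm/em 598 nm, kinetic mode: forked duplex DNA (100 nM final) with adjacent fluorophore and quencher unwound by WRN (20 nM final) with 2 mM ATP. Compound preincubation 15 min, room temperature.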
# FEN1 inhibitor = qHTS Assay for the Inhibitors of Human Flap endonuclease 1 (FEN1). Recombinant FEN1 flap cleavage, fluorescence, 15 min. Potency, µM (doses to about 114 µM), without a hit: at the top dose activity change, negative = inhibition, most hits filed as inhibitors. 390,000 compounds, 0.35% hits; also: potency is read from the fitted curve at half-maximal effect; nearly all actives have a fitted effect of over 65% in size
#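 With each library titrated from low to high concentration, compounds met 10 nM FEN1 for 15 min at room temperature before 50 nM substrate was added; readings at 0 and 15 min fed four-parameter Hill curve fits.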
# Tb PFK inh = qHTS Assay to Find Inhibitors of T. brucei phosphofructokinase | T. brucei PFK, ADP-Glo luminescence | 330,000 compounds, 0.17% hits | ATP-dependent 6-phosphofructokinase (Trypanosoma brucei brucei), O15648 | Potency, µM (series often up to 57.5 µM), without a hit: at the highest dose activity, negative = inhibition, hits mostly inhibitors;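 also: potency is read from the fitted curve at half-maximal effect; 0% = uninhibited 1x PFK enzyme wells and -100% = no-enzyme wells; nearly all actives have a fitted effect of over 60% in size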
# Target sequence (O15648 whole entry, looked up): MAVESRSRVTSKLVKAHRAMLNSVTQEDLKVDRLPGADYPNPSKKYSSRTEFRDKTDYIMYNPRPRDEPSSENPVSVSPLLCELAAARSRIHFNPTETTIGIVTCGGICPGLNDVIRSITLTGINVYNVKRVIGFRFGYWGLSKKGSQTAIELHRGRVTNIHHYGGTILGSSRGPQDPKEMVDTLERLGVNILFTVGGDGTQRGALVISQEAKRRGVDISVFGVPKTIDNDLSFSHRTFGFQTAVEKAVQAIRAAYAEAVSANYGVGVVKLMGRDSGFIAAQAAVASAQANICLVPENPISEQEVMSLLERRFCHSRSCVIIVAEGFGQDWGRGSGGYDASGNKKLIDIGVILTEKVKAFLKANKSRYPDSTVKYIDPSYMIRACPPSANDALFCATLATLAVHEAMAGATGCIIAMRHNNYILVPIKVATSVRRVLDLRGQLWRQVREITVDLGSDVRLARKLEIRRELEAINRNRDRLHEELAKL
#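 PFK 1.25 nM, F6P 0.5 mM, ATP 0.1 mM, 0.1 M TEA pH 8.0, 5 mM MgCl2, 0.01% Tween20, 0.1% BSA; 45 min RT. ADP-Glo readout. qHTS titration up to 57 uM; curves fitted, compounds curve-classed.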
# PI5P4K alpha inh = qHTS for Inhibitors of phosphatidylinositol 5-phosphate 4-kinase (PI5P4K). PI5P4Kalpha enzyme, ADP-Glo luminescence, 60 min; stronger effect = lower value. max response, %. 330,000 compounds, 1.2% hits; active = max response of -50% or lower; inconclusive = between -30% and -50%; inactive = -30% or higher; also: value at the top dose of about 77 µM
#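 Compounds were pin-transferred onto PI5P4Kalpha and substrate in HEPES pH 7.4 buffer with EGTA, CHAPS and 5% DMSO. ATP (5 microM final) started the reaction, which ran 60 minutes at room temperature before ADP-Glo detection.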
# Active calls of the source: *; i = inactive; ? = inconclusive; / = not tested or not shown; [ ] = dose if it differs, or a comment. A selection: hits, their analogues and other compounds. The true share with any hit is near 1.5%. Unless noted, calls follow the shape of the dose curve; as a rule, active = well fitted curve in the direction sought with a large enough effect; inconclusive = small, poorly fitted or top-dose-only effect, or another doubt; inactive = no such curve, though single readings can be large; an effect the other way counts as inactive or inconclusive. Unless noted, % is scaled to controls: 0 for no effect and ±100 for the full control effect.
SMILES,PGK inhibitor,TDP1 block,WRN inhibitor,FEN1 inhibitor,Tb PFK inh,PI5P4K alpha inh
Cc1cc(C)c(C(=O)C(C)OC(=O)c2ccccn2)cc1C (centres undefined),-5.5%,6.6%,0.6%,2.7%,-7.1%,9.8
Cc1nc2ccc(NC(=O)c3ccc(Cl)c([N+](=O)[O-])c3)cc2s1,i,-0.6%,-5.9%,32.4%,0.0%,5.6
O=[N+]([O-])c1cc2oc3c(c2c(C=NCc2ccccc2)c1O)CCCC3,-9.0%,8.2%,-10.4%[11.6 µM],9.6%,4.7%,-50.4*
CCOc1c(O)ccc(/C=C2\SC(=S)NC2=O)c1[N+](=O)[O-],-1.2%,0.0%,-9.0%[11.6 µM],-26.9%,12.3%,-101.1*
CN(C)S(=O)(=O)c1ccc(C(=O)Nc2cc(=O)n(C)c(=O)n2C)cc1,i,2.6%,5.0%,-0.3%,1.0%,-5.5
O=C(c1cc2ccccc2[nH]1)c1cc2cc(O)ccc2[nH]1,/,/,/,-7.4%,/,/
COC(=O)COc1c(/C=C\c2nc(O)c([N+](=O)[O-])c(=O)[nH]2)cccc1OC,-6.6%,5.0%,0.8%,-2.2%,1.4%,-19.7
CCOC1=CC2=C(C(=O)C(Cl)=CC2=O)[C@@H]2CN(S(=O)(=O)c3ccc(C)cc3)[C@@H](c3ccccc3)[C@H]12,/,/,-20.5%,/,/,-106.5*
O=C(Nc1ccccc1)Nc1ccc(O)c2ccccc12,i,/,1.3%,-15.9%,/,-51.6*
COc1cc(/C=C2\SC(=Nc3ccccc3)NC2=O)cc(Cl)c1O,-1.1%,/,?,?,8.0%,-103.9*
COc1ccc(/C=C2\CCC(C3CCCC3)C2=O)cc1 (centres undefined),-4.6%,/,-7.5%,-1.7%,0.8%,1.9
CN(C)/C=C/C1=C([N+](=O)[O-])C(c2cccc([N+](=O)[O-])c2)NC(=O)N1 (centres undefined),4.3%,/,-35.9%,-0.8%,0.5%,-82.9*
O=C(CSc1nc2scc(-c3ccco3)c2c(=O)n1-c1ccccc1)NCC1CCCO1 (centres undefined),-2.9%,-4.4%,-23.2%,1.4%,-28.0%,?
Cc1nc2ccc(NC(=O)c3cc([N+](=O)[O-])cc([N+](=O)[O-])c3Cl)cc2s1,i,1.9%,10µM*,0.3%,-0.5%,-28.0
CCN(CC)C(=O)CC(c1ccc(OC)cc1)c1c(OC)cc(OC)c2c(-c3ccccc3)cc(=O)oc12 (centres undefined),/,17.8µM*,/,-31.7%,/,/
COc1cccc(Cn2ncc3c4sc(SC)cc4n(C)c3c2=O)c1,/,0.3%,/,/,/,/
CCCOc1ccc(N)cc1N,-6.1%,6.6%,56.2µM*,?,-1.8%,-64.6*
COc1ccc(/C=C/c2nccc3c2[nH]c2ccccc23)cc1,/,2.5%,/,-26.3%,/,/
CC(=O)Nc1cccc(-c2cc(NC=O)c3ncc(-c4ccc(C(C)=O)cc4)n3c2)c1,/,/,-21.4%,/,/,-51.4*
CSc1nsc(SCC(=O)Nc2ccc(C(=O)O)cc2)n1,-6.6%,/,1.2%,13.6%,-9.6%,-51.0*
COc1ccc(/C=C/C(=O)c2c(O)c(OC)c3occc3c2OC)cc1OC,/,/,/,2.4%,/,/
CCc1ccc(N=C2NC(=O)/C(=C/c3cc(OC)c(O)c(OC)c3)S2)cc1,-5.0%,/,-28.8%,?,-0.8%,-54.3*
CC1C(=O)NN=C1C(=O)N/N=C\c1ccc(O)cc1O (centres undefined),-5.1%,1.1%,-6.4%,6.4%,-27.4%,-59.8*
c1ccc2cnccc2c1,/,/,/,11.9%,/,/
CC(=O)Nc1ccc(C(=O)OCC(=O)N2CCN(C(=O)c3ccco3)CC2)cc1,9.3%,-1.8%[56.1 µM],-5.6%,22.6%,-1.1%,1.0
SMILES,PGK inhibitor,TDP1 block,WRN inhibitor,FEN1 inhibitor,Tb PFK inh,PI5P4K alpha inh
O=C(c1sc2cc(F)ccc2c1Cl)N1CCN(c2cccc(Cl)c2)CC1,2.1%,2.7%,4.7%,-5.0%,-7.6%,2.2
CCN(CC)CCCOc1cc2nc(N3CCCN(C)CC3)nc(NC3CCN(C)CC3)c2cc1OC,/,/,/,25.1µM*,/,/
CN1CCN(C2=CC3=CC(=C(C#N)C#N)CCC3CC2)CC1 (centres undefined),-4.8%,6.9%,-6.4%,-7.9%,-6.8%,1.5
O=C(CSc1nc2ccccc2c(=O)[nH]1)c1ccc(O)c(O)c1,?,-6.8%,14.1µM*,?,0.0%,-56.0*
Cc1ccc2cc(/C=N/NC(=O)c3ccccc3O)c(Cl)nc2c1,-7.9%,-2.7%,50.1µM*,-15.6%,3.1%,-18.9
O=C(CSc1nnc2ccccn12)NC(=O)c1cccc([N+](=O)[O-])c1,-4.8%,1.2%,4.0%,0.0%,-3.6%,0.5
O=C1/C(=C/c2ccco2)SC(=S)N1CCC(=O)N1CCCCC1CCO (centres undefined),-17.3%,5.4%,56.2µM*,0.8%,-14.8%,?
CCOC(=O)C1=C(C)N=c2s/c(=C/c3cccc([N+](=O)[O-])c3O)c(=O)n2C1c1ccc(OC)cc1OC (centres undefined),?,/,-32.2%[11.6 µM],-35.0%,-2.9%,-55.4*
COC(=O)c1ccc([C@@H]2Nc3c(OC)ccc(C)c3[C@@H]3C=CC[C@@H]32)cc1,-3.2%,/,/,9.8%,/,/
COc1ccc(C(=O)N2C(=S)NC(=O)/C2=C\c2ccc(C)cc2)cc1,?,5.5%,50.1µM*,?,-6.8%,-28.6
O=C(CSc1nnc(SCc2ccccc2Cl)s1)N/N=C/c1c[nH]c2ccccc12,-3.9%,1.9%,-34.1%,3.2%,-10.0%,-5.8
CCOc1ccc(-c2c(C(=O)N/N=C/c3cccnc3)nnn2-c2nonc2N)cc1,i,50.1µM*,6.7%,-6.5%,-3.2%,1.9
Cc1cccc(NC(=O)CN2C(=O)S/C(=C\c3ccc(O)c([N+](=O)[O-])c3)C2=O)c1,?,/,?,-1.4%,0.2%,?
Cn1cc(/C=N/NC(=O)c2cc3cc(Br)ccc3o2)c2ccccc21,-2.0%,/,-6.3%,5.8%,1.6%,-13.5
COc1cccc(C2c3c(ncn(Cc4cccs4)c3=N)Oc3ccc4ccccc4c32)c1 (centres undefined),/,5.2%,/,/,/,/
COc1ccccc1C(c1c(O)nc(SC)[nH]c1=O)c1c(O)nc(SC)[nH]c1=O,-6.5%,/,-12.7%,1.4%,/,-51.3*
O=C1Nc2ccccc2SC(c2ccccc2)C1O (centres undefined),-20.7%,?,?,?,-29.9%,-82.2*
CCn1c(CC(=O)Nc2ccccc2OC)nnc1SCC(=O)Nc1ccccc1F,-4.6%,-2.7%,-1.0%[57.1 µM],-2.0%,-3.9%,0.4
CN1CCN(S(=O)(=O)c2ccc(NC(=S)NC(=O)c3ccccc3)cc2)CC1,4.0%,4.7%,-6.0%,-8.5%,0.7%,-14.8
O=C(O)Cc1cccc(=O)c(O)c1C(=O)O,12.6µM*,/,?,?,/,-17.8
CC1=NN(c2ccc(C(=O)O)cc2)C(=O)/C1=C/c1ccc(-c2ccccc2F)o1,/,/,/,/,-9.1%,/
